GLP1R cytotox – cytotoxicity in counter-screen for GLP-1R inverse agonists | HEK293 cAMP-luciferase reporter cells, luminescence, 24 h | Potency, µM (doses to about 38.3 µM), for inactives: top-dose activity change, negative = inhibition, hits mostly inhibitors | 0.13% of 410,000 active | AID 624418;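 further: loss of luciferase light is scored as toxicity; on the % scale 0 is the no-effect control and ±100 the full control effect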
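Compound-treated cells are incubated 24 hr at 37 deg C under 5% CO2 after a 12 hour attachment period, then luciferase detection reagent is added and luminescence is measured following 12 min at room temperature; lowered signal indicates toxicity.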
PTHR1 ag – PTHR1 (human) receptor agonism | Q03431 | HEK293 GP2 PTHR1 cells, GloSensor cAMP luminescence, 1 h | Potency, µM (highest dose often 115 µM), for the others: top-dose activation, usual class: activators | 0.075% of 410,000 active | AID 743266; further: nearly all actives have a fitted effect of over 55% in size
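HEK-293-derived GP2 cells expressing PTHR1 and a GloSensor cAMP reporter, 3,000/well, plated overnight, given luciferin plus IBMX (each 0.5 mM as added) for 1 h at 37 °C, then compound for 1 h at 37 °C. Luminescence was read after 15 min at room temperature.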
GCN5L2 inh – inhibitors of human GCN5L2 histone acetyltransferase; Q92830; GCN5L2 HAT assay, ThioGlo1 CoA-SH fluorescence; Potency, µM (doses to about 58.9 µM), inactives show at the top dose activity change, negative = inhibition, actives largely listed as inhibitors; 0.21% of 390,000 active; further: on the % scale 0 is the no-effect control and ±100 the full control effect
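Compounds, pin-transferred from DMSO stocks, meet 20nM GCN5L2 for 15 min before the reaction begins with H3(1-25) peptide (75uM) and acetyl-CoA (70uM). Thiol-reactive ThioGlo1 reports CoA release over 20 min at room temperature.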
GLP1R inv ag – GLP-1 receptor (human) inverse agonism. P43220. HEK293 GLP-1R CRE-luciferase, luminescence, 24 h; GLP-1R form is constitutively active. Potency, µM (series often up to 38.3 µM), for inactives: top-dose activity change, negative = inhibition, usual class: inhibitors. 1.6% of 410,000 active; further: on the % scale 0 is the no-effect control and ±100 the full control effect; nearly all actives have a fitted effect of over 55% in size
Target sequence (P43220 whole entry, looked up): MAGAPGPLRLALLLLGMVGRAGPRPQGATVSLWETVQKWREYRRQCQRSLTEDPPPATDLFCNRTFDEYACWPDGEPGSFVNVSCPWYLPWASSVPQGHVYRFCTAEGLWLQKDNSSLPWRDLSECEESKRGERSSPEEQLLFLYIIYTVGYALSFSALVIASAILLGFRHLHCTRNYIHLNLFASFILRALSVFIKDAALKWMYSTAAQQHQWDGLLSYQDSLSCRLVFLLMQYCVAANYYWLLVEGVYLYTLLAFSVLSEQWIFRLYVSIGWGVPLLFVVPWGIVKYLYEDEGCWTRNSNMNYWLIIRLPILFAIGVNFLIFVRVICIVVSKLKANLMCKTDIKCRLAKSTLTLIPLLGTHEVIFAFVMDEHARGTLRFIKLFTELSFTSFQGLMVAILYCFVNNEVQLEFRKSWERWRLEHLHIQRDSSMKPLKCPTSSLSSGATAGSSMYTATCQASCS
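Constitutively active GLP-1R drives a cAMP-responsive luciferase in stably transfected HEK293 cells; test compounds are added after overnight (12 h) attachment and left 24 hr, and signal loss in luminescence marks inhibition.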
GLP1R ag – activates the human GLP-1 receptor; P43220; 0.007% of 380,000 active; HEK293 GLP-1R CRE-luciferase, luminescence, 4-6 h; cells express a hypersensitive GLP-1R form; Potency, µM (doses to about 45.6 µM), without a hit: top-dose activation, actives largely listed as activators; further: % of control where 0% means no effect
RGS4 inh – blocks human RGS4-accelerated GTP hydrolysis. Transcreener GDP fluorescence polarization, RGS4-accelerated GTP hydrolysis. Potency, µM (highest dose often 114 µM), for the others: at the top dose activity change, negative = inhibition, actives largely listed as inhibitors. 0.039% of 390,000 active. AID 504845; further: on the % scale 0 is the no-effect control and ±100 the full control effect; nearly all actives have a fitted effect of over 75% in size
Target sequence (P49798 whole entry, looked up): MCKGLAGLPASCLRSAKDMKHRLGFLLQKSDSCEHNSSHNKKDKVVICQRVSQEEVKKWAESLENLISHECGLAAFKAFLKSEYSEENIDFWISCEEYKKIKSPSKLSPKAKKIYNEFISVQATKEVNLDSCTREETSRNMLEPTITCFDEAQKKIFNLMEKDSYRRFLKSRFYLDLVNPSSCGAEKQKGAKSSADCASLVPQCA
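MLSMR compounds (23 nl, pin-transferred) preincubated 10 min at room temperature with a 500nM (2x) first reagent, then RGS4 at 900nM (2x) plus Transcreener GDP mix added; fluorescence polarization (620/688 nm) read before and after 90 min at 30 °C.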
The depositor's hits bear a star; i = inactive; ? = inconclusive; . = no result given; [ ] = another dose, or the depositor's remark. Most compounds without a hit are left out; they make up all but 1.8% or so of the library. The call rests on the fitted dose curve; in most records, active means well fitted curve in the direction sought with a large enough effect; inconclusive means small, poorly fitted or top-dose-only effect, or another doubt; inactive means no such curve, though single readings can be large; an effect the other way counts as inactive or inconclusive. Potency means the concentration at half of the fitted maximal effect.

SMILES	GLP1R cytotox	PTHR1 ag	GCN5L2 inh	GLP1R inv ag	GLP1R ag	RGS4 inh
CCOc1ccc(Cl)cc1S(=O)(=O)N1CCC(C(=O)NCc2ccco2)CC1	-1.5%	i	0.3%	1.2%	15.4%	-21.4%
COc1ccccc1OCC(=O)/C=C1/N(C)c2ccccc2C1(C)C	2.7%	-44.5%	-13.5%	10µM*	8.9%	-24.1%
O=[N+]([O-])c1ccc(S(=O)(=O)c2ccccc2)nc1	-18.8%	-58.7%	47.4%	?	-7.1%	-50.6%
Oc1ccc(Br)cc1/C=N/NC(=S)NCCc1ccccc1	38.8%	-19.6%	-25.3%	?	17.6%	-32.6%
Cc1ccc(Cl)cc1N1CCN(CC(=O)Nc2ccc(CN3CCCCC3)cc2)CC1	?	-19.0%[57.5 µM]	1.1%	11.2µM*	-12.1%	-12.7%
COc1ccc2cccc(N3CCN(CCNC(=O)c4ccc(F)cc4)CC3)c2c1	.	.	-13.3%	.	.	-151.2%[56.9 µM]
O=C(CCN1C(=O)/C(=C/c2ccccc2Cl)SC1=S)NC1CCCC1	4.3%	-4.8%	-30.3%	-11.2%	-2.5%	-11.5%
O=C(CNC(=O)c1cc(Cl)cc([N+](=O)[O-])c1)NC1CC1	15.5%	-18.4%	1.1%	5.7%	1.1%	-8.3%
CCN(CC)c1nc(OCCNC(=O)Nc2ccccc2)nc(N(CC)CC)n1	?	-16.3%[57.5 µM]	-13.8%	5.01µM*	-1.5%	-50.3%
CC(=O)O[C@@H]1C(=O)O[C@H]2[C@@H]1OC(=O)[C@@H]2OC(C)=O	.	.	.	.	-0.7%	.
CC1(C(=O)O)CCC2(C)CCC3(C)C(=CC(=O)C4C5(C)CCC(O)C(C)(C)C5CCC43C)C2C1 (stereo not given)	.	.	-18.6%	.	-3.5%	.
CCCC[C@H](NC(=O)[C@H](CC(C)C)NC(=O)CNC(=O)[C@@H](NC(=O)[C@H](Cc1ccccc1)NC(=O)[C@H](CO)NC(=O)[C@@H](N)CC(=O)O)C(C)C)C(N)=O	.	.	0.1%	.	.	.
O=C(N/N=C/c1ccccc1)C(=O)N/N=C/c1ccccc1	-11.2%	-5.0%	-0.5%	7.8%	4.2%	-14.7%
CC1Sc2ccc(C(=O)Nc3ncccc3O)cc2NC1=O (stereo not given)	-9.1%	-12.8%	-9.5%	?	-1.7%	?
Cc1ccc(C)c(OCc2cc(C(=O)N3CCN(c4ccccc4C)CC3C)no2)c1 (stereo not given)	7.6%	-17.9%	2.7%	2.51µM*	-7.2%	-13.4%
Cc1cc(C(=O)NNc2c(Cl)cccc2Cl)no1	-23.1%	i	-4.2%	2.51µM*	0.7%	20.4%
CCc1nn(CC(=O)NCc2ccco2)c(=O)c2cc3c(OC)cccc3n12	7.9%	-16.7%	-1.4%	7.5%	.	-6.5%
Cc1cccc(Nc2nc(N3CCOCC3)nc(N3CCOCC3)n2)c1	41.4%	?	-10.9%	5.62µM*	3.6%	-23.4%
CN(C)CC(=O)Nc1ccc(Oc2ccc(Cl)cc2)cc1	9.4%	-1.5%	13.9%	5.01µM*	15.3%	12.9%
COc1ccc(C2c3sc(=O)[nH]c3SC3C4CCC(C4)C23)cc1 (stereo not given)	-7.4%	-32.8%[57.5 µM]	-11.6%	-11.8%	-2.1%	-20.7%
CCOc1ccccc1NC(=O)CCN(c1ccc(C)cc1)S(=O)(=O)c1ccccc1	12.1%	i	-7.5%	11.2µM*	5.4%	-35.0%
COc1cc(NC(=O)c2nc(-c3ccncc3)no2)cc(OC)c1OC	-2.4%	-29.5%	-2.3%	5.4%	.	22.6%
O=C(C1CCC(Cn2c(=O)c3sccc3n(Cc3cccc(F)c3)c2=O)CC1)N1CCOCC1 (stereo not given)	0.3%	-14.3%	-3.8%	-1.7%	.	-2.6%
C[C@H]1CN([C@@H](C)CO)C(=O)Cc2cc(NC(=O)CCC(F)(F)F)ccc2O[C@H]1CN(C)Cc1ccc(C(F)(F)F)cc1	-10.7%	i	-11.7%	10µM*	-3.5%	-1.7%
CCOC(=O)Cc1ccc(NC(=O)c2ccc(C(C)(C)C)cc2)cc1	-19.8%	-12.4%[57.5 µM]	-0.4%	5.01µM*	-10.8%	-25.8%[11.4 µM]
C[N+](C)(C)CCOP(=O)(O)OP(=O)([O-])OCC1OC(n2ccc(N)nc2=O)[C@H](O)[C@@H]1O (stereo not given in full)	.	.	.	.	-6.0%	.
C=CCC[C@@H](Cc1ccc(F)cc1)C(=O)OC[C@H](Cc1c[nH]c2ccccc12)NC(=O)[C@H](CC=C)CC(=O)N(CCO)Cc1ccccc1	?	i	-21.3%	10µM*	-0.7%	-1.9%
C[C@@H]1CN([C@H](C)CO)C(=O)Cc2cc(NC(=O)CCC(F)(F)F)ccc2O[C@@H]1CN(C)C(=O)Nc1ccccc1	-2.4%	-21.5%	-6.0%	10.0%	-0.5%	-9.5%
CCC[C@H]1CN(c2ccc(Br)cc2)C(=O)[C@@H]1CC(=O)Nc1ccccc1	-4.2%	i	.	11.2µM*	-0.3%	.

Assay outcomes (PubChem)
